Among the data in ChEMBL document CHEMBL3988442, “University of Dundee, Small-Polar-MMV Screening Library” (2021) are Percent Effect values, retold here.

For some of these results: Potency and affinity values are given separately.

Parameters in all cases: scale not given: direction of the effect not stated beside the values
Assay [1] has as its target Protein translocase subunit SecA (Escherichia coli (strain K12)) (UniProt P10408). Put plainly: Assay to Identify E. coli SecA ATPase Inhibitors. The conditions noted are these: 30 µM. The format is functional.
In assay [2] the target is T1, Ubiquitin-activating enzyme e1, putative (Leishmania donovani (strain BPK282A1)) (UniProt E9BSI1).
T1 sequence (whole entry): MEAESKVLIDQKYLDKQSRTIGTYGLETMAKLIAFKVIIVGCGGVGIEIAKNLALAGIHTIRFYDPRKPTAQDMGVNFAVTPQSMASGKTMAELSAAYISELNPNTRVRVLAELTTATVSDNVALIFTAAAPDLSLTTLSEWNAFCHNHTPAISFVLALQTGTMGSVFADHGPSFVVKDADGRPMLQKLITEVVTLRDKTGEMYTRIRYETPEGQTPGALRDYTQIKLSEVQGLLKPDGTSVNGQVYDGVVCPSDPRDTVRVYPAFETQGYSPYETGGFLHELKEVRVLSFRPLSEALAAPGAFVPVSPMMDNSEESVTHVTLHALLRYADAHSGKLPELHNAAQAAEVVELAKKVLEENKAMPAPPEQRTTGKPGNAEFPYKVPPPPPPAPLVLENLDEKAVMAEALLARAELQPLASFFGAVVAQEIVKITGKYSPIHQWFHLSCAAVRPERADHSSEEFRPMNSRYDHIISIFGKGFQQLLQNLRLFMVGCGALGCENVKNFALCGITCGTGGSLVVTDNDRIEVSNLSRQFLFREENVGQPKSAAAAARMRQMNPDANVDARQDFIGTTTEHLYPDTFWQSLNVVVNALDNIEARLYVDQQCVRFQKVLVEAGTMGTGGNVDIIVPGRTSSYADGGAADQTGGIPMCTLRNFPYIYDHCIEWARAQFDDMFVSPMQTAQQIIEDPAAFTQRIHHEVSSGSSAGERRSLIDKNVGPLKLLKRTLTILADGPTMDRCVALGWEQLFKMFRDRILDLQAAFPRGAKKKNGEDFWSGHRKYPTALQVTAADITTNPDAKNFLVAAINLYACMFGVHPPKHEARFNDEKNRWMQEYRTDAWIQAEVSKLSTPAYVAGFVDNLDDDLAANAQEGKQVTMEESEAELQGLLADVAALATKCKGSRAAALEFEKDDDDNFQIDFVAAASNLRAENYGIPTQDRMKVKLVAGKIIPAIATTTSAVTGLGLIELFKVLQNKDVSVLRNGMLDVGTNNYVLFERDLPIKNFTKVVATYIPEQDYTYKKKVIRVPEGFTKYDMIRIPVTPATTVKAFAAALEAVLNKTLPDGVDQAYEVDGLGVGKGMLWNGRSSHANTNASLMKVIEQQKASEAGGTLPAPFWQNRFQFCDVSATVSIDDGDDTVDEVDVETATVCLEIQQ
Put plainly: Leishmania donovani Ubiquitin Activating Enzyme (LdE1). The format is functional. To be noted: 30 µM.

Assay [3] deals with AMP-activated protein kinase, AMPK (Homo sapiens) (UniProt P54646+O43741+P54619+Q9UGJ0+Q9Y478+Q13131+Q9UGI9). Put plainly: AMP-dependent Kinase enzyme assay. An in vitro enzyme assay that detects ADP turnover that is directly proportional to AMPK activity. This uses naive AMPK that is activated during the assay with MK-8722. The class given is functional. To be noted: 30 µM.

Assay [4] deals with Sialic acid-binding Ig-like lectin 9 (Homo sapiens) (UniProt Q9Y336). Put plainly: Hs-Siglec9 ALPHAscreen SOP 20170721. To be noted: 10 µM.
In a further assay the test system is Trypanosoma cruzi. Put plainly: Trypanosoma cruzi phosphomannomutase and mannose-1-phosphate guanylyltransferase assay. The format is functional. To be noted: 10 µM.
Assay [5] concerns the target T2, Arginase-2, mitochondrial (Homo sapiens) (UniProt P78540).
T2 sequence (whole entry): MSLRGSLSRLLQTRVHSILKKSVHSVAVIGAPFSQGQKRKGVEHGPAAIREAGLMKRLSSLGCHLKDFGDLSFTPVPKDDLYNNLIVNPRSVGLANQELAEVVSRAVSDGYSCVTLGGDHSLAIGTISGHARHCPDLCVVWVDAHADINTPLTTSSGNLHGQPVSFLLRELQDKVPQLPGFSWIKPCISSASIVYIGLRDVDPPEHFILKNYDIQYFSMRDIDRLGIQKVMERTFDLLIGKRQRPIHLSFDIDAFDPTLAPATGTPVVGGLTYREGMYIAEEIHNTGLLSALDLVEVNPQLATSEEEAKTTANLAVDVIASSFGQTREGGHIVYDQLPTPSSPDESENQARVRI
Put plainly: in vitro enzyme assay to detect the production of urea directly proportional to the activity of Arginase II. Also: in the data most compounds retested in dose-response had high values. The format is functional. To be noted: 33.3 µM.

The target in assay [6] is T3, Proteasome subunit beta (Trypanosoma cruzi) (UniProt O96673).
T3 sequence (whole entry): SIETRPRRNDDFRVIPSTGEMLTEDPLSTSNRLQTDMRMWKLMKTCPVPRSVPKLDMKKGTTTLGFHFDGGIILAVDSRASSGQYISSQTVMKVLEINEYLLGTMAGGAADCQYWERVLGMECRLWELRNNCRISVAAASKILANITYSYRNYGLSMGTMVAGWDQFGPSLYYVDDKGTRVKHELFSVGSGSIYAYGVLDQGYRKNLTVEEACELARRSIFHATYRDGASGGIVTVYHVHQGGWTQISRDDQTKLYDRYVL
Put plainly: Trypanosoma cruzi proteasome chymotrypsin-like activity (TcProtChymo) assay. Also: in the data most compounds retested in dose-response had high values. The class given is functional. The conditions noted are these: 9.37 µM.

The species entered for another assay is Homo sapiens. Put plainly: To identify inhibition of the IFN signalling (Jak-Stat) pathway via expression of an eGFP reporter gene under the control of an IFN-stimulated response element (ISRE) containing MxA promoter. The class given is functional. To be noted: 30 µM.
For assay [7], the target named is T4, Tyrosyl-tRNA synthetase, putative (Trypanosoma cruzi (strain CL Brener)) (UniProt Q4DSP6).
T4 sequence (whole entry): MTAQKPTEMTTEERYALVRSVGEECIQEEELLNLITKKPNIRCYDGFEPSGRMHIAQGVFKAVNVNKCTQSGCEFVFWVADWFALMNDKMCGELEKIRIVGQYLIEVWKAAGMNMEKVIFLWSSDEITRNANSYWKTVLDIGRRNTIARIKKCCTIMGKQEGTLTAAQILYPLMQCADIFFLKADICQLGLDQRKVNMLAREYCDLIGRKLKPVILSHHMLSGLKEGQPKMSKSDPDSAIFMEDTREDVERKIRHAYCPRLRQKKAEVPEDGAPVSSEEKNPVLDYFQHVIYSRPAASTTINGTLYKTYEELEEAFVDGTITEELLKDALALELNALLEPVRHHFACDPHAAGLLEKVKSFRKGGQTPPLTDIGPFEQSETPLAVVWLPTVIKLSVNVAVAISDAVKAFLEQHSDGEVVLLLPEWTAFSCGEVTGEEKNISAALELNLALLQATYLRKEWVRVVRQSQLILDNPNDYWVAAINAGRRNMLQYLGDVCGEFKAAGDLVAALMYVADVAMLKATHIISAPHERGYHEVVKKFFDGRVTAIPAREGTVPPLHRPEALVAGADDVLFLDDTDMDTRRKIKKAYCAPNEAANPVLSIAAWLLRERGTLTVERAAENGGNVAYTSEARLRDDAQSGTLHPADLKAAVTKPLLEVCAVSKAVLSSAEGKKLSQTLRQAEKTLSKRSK
Put plainly: Trypanosoma cruzi tyrosyl tRNA synthetase (TcYRS) _High Tyrosine SOP. Also: in the data most compounds retested in dose-response had high values. The format is functional. To be noted: 30 µM.

The target in assay [8] is T4, Tyrosyl-tRNA synthetase, putative (Trypanosoma cruzi (strain CL Brener)). Put plainly: Trypanosoma cruzi tyrosyl tRNA synthetase (TcYRS) SOP. The format is functional. To be noted: 30 µM.
For assay [9], the target named is Chromo domain-containing protein 1 (Saccharomyces cerevisiae (strain ATCC 204508 / S288c) (Baker's yeast)) (UniProt P32657). Put plainly: ScCHD-1 Enzyme Inhibition Assay. Also: in the data most compounds retested in dose-response had high values. The format is functional. To be noted: 30 µM.
Sequence of Chromo domain-containing protein 1 (Saccharomyces cerevisiae (strain ATCC 204508 / S288c) (Baker's yeast)) (P32657 whole entry, the tested form may be a part): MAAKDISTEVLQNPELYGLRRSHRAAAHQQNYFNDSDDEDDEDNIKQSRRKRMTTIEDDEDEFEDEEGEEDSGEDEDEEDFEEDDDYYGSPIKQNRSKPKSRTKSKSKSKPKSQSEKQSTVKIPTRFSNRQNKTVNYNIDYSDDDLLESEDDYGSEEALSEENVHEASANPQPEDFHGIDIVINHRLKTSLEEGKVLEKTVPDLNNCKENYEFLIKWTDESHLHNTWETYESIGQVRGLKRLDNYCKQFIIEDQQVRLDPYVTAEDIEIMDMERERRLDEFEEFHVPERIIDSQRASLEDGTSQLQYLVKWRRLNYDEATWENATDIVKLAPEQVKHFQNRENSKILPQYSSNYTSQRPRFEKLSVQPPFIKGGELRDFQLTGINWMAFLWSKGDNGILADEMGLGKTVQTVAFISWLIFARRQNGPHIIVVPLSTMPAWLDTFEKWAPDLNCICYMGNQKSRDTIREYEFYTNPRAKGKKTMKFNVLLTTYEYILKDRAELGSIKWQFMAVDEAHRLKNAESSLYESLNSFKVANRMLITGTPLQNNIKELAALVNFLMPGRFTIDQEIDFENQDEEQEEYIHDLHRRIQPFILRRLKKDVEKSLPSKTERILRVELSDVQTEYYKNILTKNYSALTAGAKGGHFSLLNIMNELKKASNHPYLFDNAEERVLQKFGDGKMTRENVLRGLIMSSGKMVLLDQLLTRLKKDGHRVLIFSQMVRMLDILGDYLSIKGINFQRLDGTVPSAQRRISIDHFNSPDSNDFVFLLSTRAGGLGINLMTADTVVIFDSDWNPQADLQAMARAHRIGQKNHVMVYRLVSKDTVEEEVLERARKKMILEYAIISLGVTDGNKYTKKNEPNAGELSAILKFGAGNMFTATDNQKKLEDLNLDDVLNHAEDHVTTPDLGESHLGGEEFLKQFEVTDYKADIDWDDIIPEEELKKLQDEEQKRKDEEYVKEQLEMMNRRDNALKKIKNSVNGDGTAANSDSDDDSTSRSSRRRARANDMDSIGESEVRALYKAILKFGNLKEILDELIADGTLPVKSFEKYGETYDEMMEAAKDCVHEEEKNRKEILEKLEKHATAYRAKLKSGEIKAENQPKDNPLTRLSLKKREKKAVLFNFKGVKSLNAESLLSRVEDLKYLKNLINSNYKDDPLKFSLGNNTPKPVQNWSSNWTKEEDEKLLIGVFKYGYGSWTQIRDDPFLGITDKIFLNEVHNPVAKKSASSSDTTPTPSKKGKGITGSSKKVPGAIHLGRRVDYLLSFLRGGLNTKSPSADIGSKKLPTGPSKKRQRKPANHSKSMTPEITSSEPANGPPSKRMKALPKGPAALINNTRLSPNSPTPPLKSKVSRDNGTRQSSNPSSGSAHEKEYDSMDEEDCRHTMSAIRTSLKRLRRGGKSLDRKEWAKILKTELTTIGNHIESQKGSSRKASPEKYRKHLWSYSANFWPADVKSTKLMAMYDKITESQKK

Sequence of Sialic acid-binding Ig-like lectin 9 (Homo sapiens) (Q9Y336 whole entry): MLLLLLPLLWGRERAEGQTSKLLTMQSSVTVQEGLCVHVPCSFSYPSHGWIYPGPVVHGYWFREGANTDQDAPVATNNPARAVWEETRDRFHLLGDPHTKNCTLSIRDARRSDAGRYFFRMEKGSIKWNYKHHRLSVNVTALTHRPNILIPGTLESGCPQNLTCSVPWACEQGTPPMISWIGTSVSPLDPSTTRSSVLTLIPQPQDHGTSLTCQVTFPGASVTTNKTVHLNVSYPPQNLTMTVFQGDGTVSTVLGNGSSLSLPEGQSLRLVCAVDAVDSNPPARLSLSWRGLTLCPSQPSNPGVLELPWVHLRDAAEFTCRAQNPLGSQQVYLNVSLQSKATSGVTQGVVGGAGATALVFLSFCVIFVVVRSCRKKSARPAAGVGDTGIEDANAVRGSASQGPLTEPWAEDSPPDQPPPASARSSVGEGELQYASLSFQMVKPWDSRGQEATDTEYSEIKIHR
Sequence of Protein translocase subunit SecA (Escherichia coli (strain K12)) (P10408 whole entry): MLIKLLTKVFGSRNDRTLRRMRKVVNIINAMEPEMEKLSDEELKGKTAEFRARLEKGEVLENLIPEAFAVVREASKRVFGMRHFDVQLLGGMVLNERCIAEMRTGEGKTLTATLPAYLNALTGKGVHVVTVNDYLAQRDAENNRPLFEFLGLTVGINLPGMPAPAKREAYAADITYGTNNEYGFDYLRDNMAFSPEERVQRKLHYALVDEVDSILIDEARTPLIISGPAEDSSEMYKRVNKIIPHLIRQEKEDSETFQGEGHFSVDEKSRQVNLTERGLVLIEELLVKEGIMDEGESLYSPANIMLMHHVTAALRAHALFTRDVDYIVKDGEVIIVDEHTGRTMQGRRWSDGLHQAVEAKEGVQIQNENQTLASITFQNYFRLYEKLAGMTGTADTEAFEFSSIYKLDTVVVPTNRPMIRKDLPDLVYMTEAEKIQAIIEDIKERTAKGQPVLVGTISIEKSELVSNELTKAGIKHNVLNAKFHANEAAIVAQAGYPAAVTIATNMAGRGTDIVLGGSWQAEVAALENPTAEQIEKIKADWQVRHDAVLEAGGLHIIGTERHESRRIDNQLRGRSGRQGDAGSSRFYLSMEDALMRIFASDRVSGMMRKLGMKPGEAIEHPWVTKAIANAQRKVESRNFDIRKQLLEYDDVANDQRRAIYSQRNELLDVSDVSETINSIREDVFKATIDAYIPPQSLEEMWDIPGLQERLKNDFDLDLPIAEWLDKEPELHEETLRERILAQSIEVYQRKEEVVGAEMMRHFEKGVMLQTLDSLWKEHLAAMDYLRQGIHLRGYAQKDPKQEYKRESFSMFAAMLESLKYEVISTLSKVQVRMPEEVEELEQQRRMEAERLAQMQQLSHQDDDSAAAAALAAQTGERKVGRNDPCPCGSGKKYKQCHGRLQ

On to `COc1cccc(CN(C)C(=O)CSc2ccc3c(c2)OCCO3)c1`, for which the Percent Effect in [1] was -7.29%; in assay [2], -10.5%; in assay [3] it was 15.3%; in assay [4], 0.77%; in the assay with Trypanosoma cruzi it was -0.876%; in assay [5], -2.37%. The Percent Effect in assay [6] is 6.62%; in the assay listed under Homo sapiens, 6.47%; in assay [7], -4.25%; in assay [8], -15.6%; in assay [9] it was 0.365%.

For `Cc1cnc(CNC(=O)NCc2cccnc2N(C)C)s1`, the Percent Effect in [1] is -3.06%; in [2], -2.6%; in assay [3] it was 1.02%; in assay [4], 13.8%; in the assay on Trypanosoma cruzi it was -2.43%; in assay [5], 2.85%. Moreover, the Percent Effect in assay [6] was -5.07%; in the assay listed under Homo sapiens, 5.66%; in assay [7], 0%; in [8], 7.32%; in assay [9], 2.89%.

Take `Cc1cnc(CN2CCOC(Cn3nc(C)nc3C)C2)cn1` (stereo not drawn): the Percent Effect in [1] is -1.64%; in assay [2], 17.7%; in assay [3] it was -6.35%; in assay [4], 2.13%; with Trypanosoma cruzi, 4.82%; in assay [5], 3.42%. Also, the Percent Effect in [6] is 15.8%; in the assay filed under Homo sapiens it was -21.9%; in assay [7], 6.4%; in [8], 24.1%; in assay [9], -3.57%.

Consider `CN(CCCC#N)C1CCCN(Cc2noc(C3CC3)n2)C1` (stereo not drawn), for which the Percent Effect is -1.64% in assay [1]; 15.3% in assay [2]; -17% in assay [3]; 7.77% in [4]; 0.68% with Trypanosoma cruzi; 5.74% in assay [5]. In addition, the Percent Effect in [6] is 12.8%; in the assay filed under Homo sapiens, -4.02%; in assay [7] it was 4.21%; in assay [8] it was 7.69%; in [9] it was -5.25%.

On to `COc1cccc(S(=O)(=O)CCN2CCCN(C(C)=O)CC2)c1`, for which the Percent Effect is -0.358% in assay [1]; 5.33% in assay [2]; -1.44% in assay [3]; 13.1% in assay [4]; 6.13% with Trypanosoma cruzi; 24% in assay [5]. The Percent Effect in assay [6] is 1.22%; in the assay filed under Homo sapiens, 18.5%; in [7], 1.64%; in [8], 6.17%; in assay [9], -15.8%.

As for `CC(C)c1nnc2n1CC(CNCc1ccncc1)CC2` (stereo not drawn), the Percent Effect in [1] is -1.84%; in assay [2] it was 4.17%; in [3], -5.62%; in assay [4], -8.26%; with Trypanosoma cruzi, -3.21%; in assay [5], 2.21%. The Percent Effect in assay [6] is 17%; in the assay filed under Homo sapiens, -9.1%; in assay [7], 3.16%; in assay [8], -2.56%; in [9], -2.53%.

In the case of `OCc1ccc(Cl)c(NCc2cccnc2)c1`, the Percent Effect in assay [1] was -4.1%; in assay [2] it was 0%; in [3], -0.207%; in [4], -4.73%; in the assay with Trypanosoma cruzi it was -1.85%; in [5], 2.37%. For the same compound, the Percent Effect was 2.01% in assay [6]; -2.65% in the assay filed under Homo sapiens; 0% in assay [7]; -5.2% in assay [8]; -6.29% in assay [9].

For `Cc1nc(Nc2nccs2)cc(C2CCCN2C2CCOCC2)n1` (stereo not drawn), the Percent Effect was -6.58% in assay [1]; 12.2% in assay [2]; 4.38% in [3]; 1.96% in assay [4]; 4.35% with Trypanosoma cruzi; -3.48% in assay [5]. For the same compound, the Percent Effect in [6] is 8.89%; in the assay filed under Homo sapiens it was 6.9%; in assay [7], 6.45%; in [8] it was 14.3%; in assay [9] it was -16.1%.
